Measurements: PubChem BioAssay AID1159580 (chemical genetic matrix, 2015)
In all, about 5,500 compounds went through this assay and about 2,000 (36%) were called active. Another 18% or so got no clear call; they are omitted. This is one part of the list. A number with no mark means an inactive call. Rule as the data show it: active = normalized growth mostly below about 0.91 (no sharp cut-off); inconclusive = no clear call, values can overlap the other calls; inactive = mostly above about 0.92.

Experiment: chemical genetic growth profiling, strain panel (AID 1159580);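 also: tested at 20 µM; growth read once vehicle control cultures reached saturation at 30 °C; 1 = growth at the plate median or of vehicle wells; lower values mean less growth of the strain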
Conditions: growth OD

CCCCC(CC)CN1CN(CC(CC)CCCC)CC(C)(N)C1 (centres undefined)
normalized growth (S. cerevisiae deletion strains, locus YJR043C, strain POL32, active compounds read low): 0.37 (active) | normalized growth (S. cerevisiae deletion strains, locus YJR075W, strain HOC1, active compounds read low): 0.372 (active) | normalized growth (S. cerevisiae deletion strains, locus YKL009W, strain mrt4, active compounds read low): 0.939 | normalized growth (S. cerevisiae deletion strains, locus YKL068W, active compounds read low): 1.01 | normalized growth (S. cerevisiae deletion strains, locus YKL085W, strain MDH1 (second series), active compounds read low): 0.994 | normalized growth (S. cerevisiae deletion strains, locus YKL085W, strain MDH1, active compounds read low): 0.994 | normalized growth (S. cerevisiae deletion strains, locus YKL160W, strain elf1, active compounds read low): 0.373 (active) | normalized growth (S. cerevisiae deletion strains, locus YKL190W, strain CNB1, active compounds read low): 0.445 (active) | normalized growth (S. cerevisiae deletion strains, locus YKR001C, strain vps1, active compounds read low): 0.0669 (active) | normalized growth (S. cerevisiae deletion strains, locus YKR026C, strain gcn3, active compounds read low): 0.059 (active) | normalized growth (S. cerevisiae deletion strains, locus YKR091W, strain srl3, active compounds read low): 0.0561 (active) | normalized growth (S. cerevisiae deletion strains, locus YLL001W, strain dnm1, active compounds read low): 0.0613 (active) | normalized growth (S. cerevisiae deletion strains, locus YLL026W, active compounds read low): 0.0554 (active) | normalized growth (S. cerevisiae deletion strains, locus YLL041C, strain sdh2, active compounds read low): 0.0528 (active) | normalized growth (S. cerevisiae deletion strains, locus YLR027C, strain aat2, active compounds read low): 0.0535 (active) | normalized growth (S. cerevisiae deletion strains, locus YLR039C, strain RIC1, active compounds read low): 0.352 (active) | normalized growth (S. cerevisiae deletion strains, locus YLR058C, strain SHM2, active compounds read low): 0.525 (active) | normalized growth (S. cerevisiae deletion strains, locus YLR102C, strain apc9, active compounds read low): 0.832 (active) | normalized growth (S. cerevisiae deletion strains, locus YLR221C, strain rsa3, active compounds read low): 0.0576 (active) | normalized growth (S. cerevisiae deletion strains, locus YLR258W, strain gsy2, active compounds read low): 0.0568 (active) | normalized growth (S. cerevisiae deletion strains, locus YLR262C, strain YPT6 (second series), active compounds read low): 0.0741 (active) | normalized growth (S. cerevisiae deletion strains, locus YLR262C, strain YPT6, active compounds read low): 0.269 (active) | normalized growth (S. cerevisiae deletion strains, locus YLR268W, strain sec22, active compounds read low): 0.484 (active) | normalized growth (S. cerevisiae deletion strains, locus YLR320W, strain mms22, active compounds read low): 0.0732 (active) | normalized growth (S. cerevisiae deletion strains, locus YLR330W, strain CHS5, active compounds read low): 0.437 (active) | normalized growth (S. cerevisiae deletion strains, locus YLR342W, strain FKS1 (second series), active compounds read low): 0.254 (active) | normalized growth (S. cerevisiae deletion strains, locus YLR342W, strain FKS1, active compounds read low): 0.0622 (active) | normalized growth (S. cerevisiae deletion strains, locus YLR357W, strain rsc2, active compounds read low): 0.114 (active) | normalized growth (S. cerevisiae deletion strains, locus YLR370C, strain arc18, active compounds read low): 0.0656 (active) | normalized growth (S. cerevisiae deletion strains, locus YLR371W, strain rom2, active compounds read low): 0.23 (active) | normalized growth (S. cerevisiae deletion strains, locus YLR384C, strain iki3, active compounds read low): 0.0552 (active) | normalized growth (S. cerevisiae deletion strains, locus YLR418C, strain cdc73, active compounds read low): 0.153 (active) | normalized growth (S. cerevisiae deletion strains, locus YML016C, strain PPZ1, active compounds read low): 0.743 (active) | normalized growth (S. cerevisiae deletion strains, locus YML032C, strain rad52, active compounds read low): 0.407 (active) | normalized growth (S. cerevisiae deletion strains, locus YML120C, strain ndi1, active compounds read low): 0.0565 (active) | normalized growth (S. cerevisiae deletion strains, locus YML124C, strain tub3, active compounds read low): 0.692 (active) | normalized growth (S. cerevisiae deletion strains, locus YMR058W, strain fet3, active compounds read low): 0.0601 (active) | normalized growth (S. cerevisiae deletion strains, locus YMR078C, strain ctf18, active compounds read low): 0.802 (active) | normalized growth (S. cerevisiae deletion strains, locus YMR125W, strain sto1, active compounds read low): 0.0743 (active) | normalized growth (S. cerevisiae deletion strains, locus YMR129W, active compounds read low): 0.0564 (active) | normalized growth (S. cerevisiae deletion strains, locus YMR205C, strain PFK2, active compounds read low): 0.0816 (active) | normalized growth (S. cerevisiae deletion strains, locus YMR223W, strain ubp8, active compounds read low): 0.316 (active) | normalized growth (S. cerevisiae deletion strains, locus YMR231W, strain pep5, active compounds read low): 0.0615 (active) | normalized growth (S. cerevisiae deletion strains, locus YMR263W, strain SAP30, active compounds read low): 0.489 (active) | normalized growth (S. cerevisiae deletion strains, locus YMR307W, strain GAS1, active compounds read low): 0.162 (active) | normalized growth (S. cerevisiae deletion strains, locus YNL067W, strain RPL9B, active compounds read low): 0.605 (active) | normalized growth (S. cerevisiae deletion strains, locus YNL071W, strain lat1, active compounds read low): 0.058 (active) | normalized growth (S. cerevisiae deletion strains, locus YNL128W, strain TEP1, active compounds read low): 0.288 (active) | normalized growth (S. cerevisiae deletion strains, locus YNL153C, strain GIM3, active compounds read low): 0.356 (active) | normalized growth (S. cerevisiae deletion strains, locus YNL209W, strain ssb2, active compounds read low): 0.0575 (active) | normalized growth (S. cerevisiae deletion strains, locus YNL233W, strain BNI4, active compounds read low): 0.26 (active) | normalized growth (S. cerevisiae deletion strains, locus YNL248C, strain rpa49, active compounds read low): 0.0852 (active) | normalized growth (S. cerevisiae deletion strains, locus YNL250W, strain rad50, active compounds read low): 1.01 | normalized growth (S. cerevisiae deletion strains, locus YNL271C, strain bni1, active compounds read low): 0.997 | normalized growth (S. cerevisiae deletion strains, locus YNL298W, strain CLA4, active compounds read low): 1.01 | normalized growth (S. cerevisiae deletion strains, locus YNL307C, strain MCK1, active compounds read low): 0.262 (active) | normalized growth (S. cerevisiae deletion strains, locus YNL322C, strain KRE1 (second series), active compounds read low): 0.0601 (active) | normalized growth (S. cerevisiae deletion strains, locus YNL322C, strain KRE1, active compounds read low): 0.336 (active) | normalized growth (S. cerevisiae deletion strains, locus YNR049C, strain mso1, active compounds read low): 0.0593 (active) | normalized growth (S. cerevisiae deletion strains, locus YNR052C, strain pop2, active compounds read low): 0.0951 (active) | normalized growth (S. cerevisiae deletion strains, locus YOL006C, strain TOP1, active compounds read low): 0.196 (active) | normalized growth (S. cerevisiae deletion strains, locus YOL012C, strain htz1): 0.192 | normalized growth (S. cerevisiae deletion strains, locus YOL147C, strain pex11, active compounds read low): 0.497 (active) | normalized growth (S. cerevisiae deletion strains, locus YOR001W, strain rrp6, active compounds read low): 0.0714 (active) | normalized growth (S. cerevisiae deletion strains, locus YOR061W, strain CKA2, active compounds read low): 0.583 (active) | normalized growth (S. cerevisiae deletion strains, locus YOR069W, strain VPS5, active compounds read low): 0.736 (active) | normalized growth (S. cerevisiae deletion strains, locus YOR070C, strain gyp1, active compounds read low): 0.0567 (active) | normalized growth (S. cerevisiae deletion strains, locus YOR080W, strain dia2, active compounds read low): 0.0601 (active) | normalized growth (S. cerevisiae deletion strains, locus YOR083W, strain WHI5, active compounds read low): 0.0602 (active) | normalized growth (S. cerevisiae deletion strains, locus YOR106W, strain vam3, active compounds read low): 0.0665 (active) | normalized growth (S. cerevisiae deletion strains, locus YOR136W, strain idh2, active compounds read low): 0.607 (active) | normalized growth (S. cerevisiae deletion strains, locus YOR144C, strain elg1, active compounds read low): 0.662 (active) | normalized growth (S. cerevisiae deletion strains, locus YOR184W, strain ser1, active compounds read low): 0.325 (active) | normalized growth (S. cerevisiae deletion strains, locus YOR265W, strain rbl2, active compounds read low): 0.0536 (active) | normalized growth (S. cerevisiae deletion strains, locus YOR270C, strain vph1, active compounds read low): 0.0981 (active) | normalized growth (S. cerevisiae deletion strains, locus YOR290C, strain snf2, active compounds read low): 0.0607 (active) | normalized growth (S. cerevisiae deletion strains, locus YOR316C, strain cot1, active compounds read low): 0.863 (active) | normalized growth (S. cerevisiae deletion strains, locus YPL051W, strain arl3, active compounds read low): 0.0603 (active) | normalized growth (S. cerevisiae deletion strains, locus YPL055C, strain LGE1, active compounds read low): 0.189 (active) | normalized growth (S. cerevisiae deletion strains, locus YPL078C, strain atp4, active compounds read low): 0.0642 (active) | normalized growth (S. cerevisiae deletion strains, locus YPL106C, strain sse1, active compounds read low): 0.0997 (active) | normalized growth (S. cerevisiae deletion strains, locus YPL240C, strain hsp82, active compounds read low): 0.0539 (active) | normalized growth (S. cerevisiae deletion strains, locus YPL241C, strain CIN2, active compounds read low): 0.733 (active) | normalized growth (S. cerevisiae deletion strains, locus YPR119W, strain clb2, active compounds read low): 0.627 (active) | normalized growth (S. cerevisiae deletion strains, locus YPR141C, strain kar3, active compounds read low): 1.01 | normalized growth (S. cerevisiae deletion strains, locus YPR163C, strain tif3, active compounds read low): 0.178 (active) | normalized growth (S. cerevisiae deletion strains, locus YPR167C, strain met16, active compounds read low): 0.533 (active) | normalized growth (S. cerevisiae deletion strains, strain wtn01, active compounds read low): 0.425 (active) | normalized growth (S. cerevisiae strains, strain wild type, active compounds read low): 0.21 (active)
